# GoLoco inh red: RGS12 GoLoco-Gai1 interaction inhibition | P63096 | Gai1:RGS12 GoLoco peptide FP, rhodamine, 10 min | Potency, µM (top dose mostly 61.6 µM), for inactives: top-dose activity, negative = inhibition, actives largely listed as inhibitors | 0.44% of 230,000 active | AID 880; active means well fitted inhibition curve with a large enough effect, not every such curve was filed as active; inactive means no such curve, though single readings can be large or run the other way; further: potency means the concentration at half of the fitted maximal effect; nearly all actives have a fitted effect of over 30% in size
# KDM4E inh: blocks human JMJD2E demethylase activity | B2RXH2 | JMJD2E catalytic domain, FDH-coupled NADH fluorescence (FDH is formaldehyde dehydrogenase) | Potency, µM (top dose mostly 57.1 µM), without a hit: at the top dose activity change, negative = inhibition, actives largely listed as inhibitors | 1.6% of 230,000 active | AID 2147; active means well fitted inhibition curve with a large enough effect, not every such curve was filed as active; inconclusive means small, poorly fitted or top-dose-only effect, or another doubt; inactive means no such curve, though single readings can be large or run the other way;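 further: potency means the concentration at half of the fitted maximal effect; 0% = wells with enzyme and -100% = buffer wells without enzyme; nearly all actives have a fitted effect of over 50% in size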
# NPSR antagonist: antagonists of human neuropeptide S receptor cAMP signaling | Q6W5P4 | CHO-NPSR cells, cAMP TR-FRET, antagonist mode | Potency, µM (series often up to 38.3 µM), inactives show at the highest dose activity change, negative = inhibition, actives largely listed as inhibitors | 1% of 220,000 active | AID 1461; further: potency means the concentration at half of the fitted maximal effect; nearly all actives have a fitted effect of over 50% in size
# Coupling enz: inhibits coupling enzyme system, counter-screen for aldolase hits. AID 2472. 0.67% of 290,000 active. activity change, negative = inhibition, % at 58.2 µM, hits read low. coupling enzyme system counterscreen, AmpLite Red fluorescence; in the data active means activity change below about -30%
#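 Counterscreen of the coupled detection system alone, without aldolase: glyceraldehyde-3-phosphate coupling enzymes plus AmpLite Red readout. Compounds at 57.5 uM final, 10 min RT preincubation, 20 min RT reaction, fluorescence 525/598 nm.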
# Sfp PPTase inh: blocks B. subtilis Sfp PPTase activity; Q9F4F7; Biochemical Sfp PPTase activity, qHTS; Potency, µM, for the others: largest response in the series, negative = inhibition, actives largely listed as inhibitors; 3.5% of 310,000 active; AID 1490;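 further: the enzyme is Sfp with the accession as filed and its product quenches rhodamine fluorescence; potency means the concentration at half of the fitted maximal effect; 0% = enzyme reaction without inhibitor and -100% = no enzyme wells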
#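 Compounds were incubated with enzyme (final 15 nM) for 15 min at room temperature before substrate addition started the reaction. Fluorescence at 525 nm excitation, 598 nm emission was recorded immediately and after 30 minutes.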
# ALDH1A1 inh: inhibitors of human aldehyde dehydrogenase 1A1. P00352. Purified ALDH1A1, NADH fluorescence, propionaldehyde substrate. Potency, µM (top dose mostly 75.3 µM), inactives show at the highest dose activity, negative = inhibition, actives largely listed as inhibitors. 7.3% of 220,000 active; active means well fitted inhibition curve with a large enough effect, not every such curve was filed as active; inconclusive means small, poorly fitted or top-dose-only effect, or another doubt; inactive means no such curve, though single readings can be large or run the other way;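 further: potency means the concentration at half of the fitted maximal effect; plate controls were no enzyme wells and a reference inhibitor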
# Target sequence (P00352 whole entry, looked up): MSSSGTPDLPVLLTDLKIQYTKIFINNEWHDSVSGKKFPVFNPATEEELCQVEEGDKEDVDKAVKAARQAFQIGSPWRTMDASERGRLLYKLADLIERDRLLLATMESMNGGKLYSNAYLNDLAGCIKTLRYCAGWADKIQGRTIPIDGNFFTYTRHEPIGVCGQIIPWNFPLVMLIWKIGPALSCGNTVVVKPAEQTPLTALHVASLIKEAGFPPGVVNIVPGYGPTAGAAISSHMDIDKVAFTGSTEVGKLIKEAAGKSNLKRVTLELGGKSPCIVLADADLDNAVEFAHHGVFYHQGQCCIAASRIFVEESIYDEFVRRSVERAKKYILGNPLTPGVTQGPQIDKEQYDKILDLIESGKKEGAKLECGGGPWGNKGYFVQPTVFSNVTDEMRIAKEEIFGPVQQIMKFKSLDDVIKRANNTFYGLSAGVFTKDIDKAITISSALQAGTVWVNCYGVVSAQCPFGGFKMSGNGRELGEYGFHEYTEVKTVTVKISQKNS
# Starred values were filed as active, the others as inactive; ? = inconclusive; · = no result shown; [ ] = another dose, or the depositor's remark. Only some compounds are listed: those with a hit (about 8.5% of all), similar ones and a draw of the others. Unless noted, the call rests on the fitted dose curve; in most records, active means well fitted curve in the direction sought with a large enough effect; inconclusive means small, poorly fitted or top-dose-only effect, or another doubt; inactive means no such curve, though single readings can be large; an effect the other way counts as inactive or inconclusive. Unless noted, on the % scale 0 is the no-effect control and ±100 the full control effect.
SMILES,GoLoco inh red,KDM4E inh,NPSR antagonist,Coupling enz,Sfp PPTase inh,ALDH1A1 inh
Cc1cc(C)nc(Sc2c(C)nn(-c3ccccc3)c2C)n1,-10%,9%,-5%[46.1 µM],3,9%,11%
Cc1ccc(NC(=O)c2cc(NC(=O)c3ccccc3C(=O)O)ccc2N2CCCCC2)cc1,13%,-2%,-19%,-10,-26%,-9%
CC(=C\C(=O)O)/C(=C\c1cccc2ccccc12)C(=O)O,-1%,?,50%,14,9%,·
Cc1cc(C)nc(NC(=NCCc2c[nH]c3ccccc23)NC(=O)Nc2ccc(Cl)cc2)n1,16%,-2%,13µM*,-5,17%,4%
COc1ccc(CCNC(=O)c2ccc(-c3ccc([N+](=O)[O-])cc3)o2)cc1OC,-4%,-9%,14%,3,-13%,10µM*
O=C1/C(=C\c2c(NCCOCCO)nc3ccccn3c2=O)SC(=S)N1Cc1ccco1,·,·,·,-2,40µM*,·
Cc1sc2ncn(CC(=O)NCc3ccco3)c(=O)c2c1-c1ccc(F)cc1,14%,0%,11%,0,18µM*,?
Cc1ccc(N=Nc2c(O)c(S(=O)(=O)O)cc3cc(S(=O)(=O)O)ccc23)c(C)c1,35%[14.2 µM],·,·,·,·,?
Cc1c(C(=O)NN)sc(-c2ccccc2)c1C#N,8%,-15%,4%,4,12%,1.3µM*
Cc1occc1C(=O)N1CCN(S(C)(=O)=O)CC1,0%,1%,10%[46.1 µM],0,22%,20µM*
N#CCCn1c(=O)c(-c2cc(F)cc(F)c2)nc2cnc(OCc3ccccc3)nc21,10%,·,·,0,?,?
CC(Sc1ncn[nH]1)C(=O)NCc1ccccc1 (configuration not stated),·,·,·,·,14%,·
O=C(c1c[nH]c(C(=O)C(Cl)(Cl)Cl)c1)c1ccc(F)cc1F,·,·,·,3,-2%,·
O=C(Cc1ccccc1)Nc1ccccc1C(=O)N1CCN(c2ccccc2)CC1,·,·,·,1,-7%,·
CCC(CC)c1nnc(NC(=O)CCc2ccc(OC)cc2)s1,·,·,·,0,45µM*,·
O=[N+]([O-])/C(C(Cl)=C(Cl)Cl)=C(\Nc1ccc(F)cc1)n1cncn1,-6%,?,0%[46.1 µM],-1,-19%,13µM*
COCCn1c(SCC(=O)NCC2CCCO2)nc2c([nH]c3ccccc32)c1=O (configuration not stated),·,·,·,·,13%,·
Cc1ccc(C(=O)N/N=c2\oc3ccccc3cc2C(N)=O)cc1,·,·,·,1,10%,·
Cc1ccc(/C=N/NC(=O)Cc2c[nH]c3ccccc23)c(C)c1,12%,1%,?,-1,-18%,-3%
Cc1ccc(CSCC(Nc2ccc(C(=O)O)cc2[N+](=O)[O-])C(=O)O)cc1 (configuration not stated),4%,1%,-6%[46.1 µM],4,3%,?
CCOC(=O)C1C(=O)NC(SCC(=O)Nc2nccs2)=C(C#N)C1c1ccccc1OCC (configuration not stated),19%,-5%,2%[46.1 µM],5,14µM*,6.3µM*
CN(C)c1ccc(/C=N/NC(=O)CN2CCCCC2)cc1Br,·,·,·,2,0%,·
Cc1c(CC(=O)N2C[C@H]3C[C@@H](C2)c2cccc(=O)n2C3)c(=O)oc2cc3occ(C(C)(C)C)c3cc12,·,·,·,-4,17%,·
CC(C)CC(=O)C1=C(O)C(=O)N(Cc2ccccc2)C1c1ccccc1 (configuration not stated),·,·,·,-1,14%,·
CSCCC(NC(=O)c1ccc([N+](=O)[O-])cc1Cl)C(=O)OC1CCCCC1=O (configuration not stated),·,·,·,·,11%,·
SMILES,GoLoco inh red,KDM4E inh,NPSR antagonist,Coupling enz,Sfp PPTase inh,ALDH1A1 inh
COc1ccc(C(=O)N2CCN(Cc3ccccn3)CC2)cc1,·,·,·,3,56µM*,·
CCN1CC(CCN2CCOCC2)C(c2ccccc2)(c2ccccc2)C1=O (configuration not stated),·,·,·,·,2%,·
COc1cc(/C=C/C(=O)O)cc(S(=O)(=O)Nc2ccc3c(c2)CCC3)c1OC,·,·,·,3,-1%,·
O=C(NNc1c2ccccc2nc2ccccc12)c1ccccc1O,27%,?,-29%,0,?,-12%
O=C(COc1ccc(S(=O)(=O)NC2CCCCC2)cc1Cl)NCc1ccc2c(c1)OCO2,-3%,-10%,-15%[46.1 µM],1,20%,-4%
O=C(O)c1cccc(NS(=O)(=O)c2ccc3c(c2)C(=O)c2ccccc2C3=O)c1,3%,0%,-15%,4,-10%,-8%
Cc1onc(-c2ccccc2Cl)c1C(=O)NCc1nc(-c2ccccc2)no1,-8%,-12%,-20%[46.1 µM],-2,89µM*,?
Cc1ccc(NC(=S)Nc2cccc(S(=O)(=O)Nc3c(C)n(C)n(-c4ccccc4)c3=O)c2)cc1,-2%,-4%,-4%,3,-30%,?
Cc1ccc(C(=O)O)cc1-c1ccc(C=C2C(=O)c3ccccc3C2=O)o1,34%,?,0%,-2,-4%,5µM*
Cc1ccc(/C=C(/NC(=O)c2ccccc2)C(=O)NCCc2c[nH]c3ccccc23)o1,5%,-24%,-6%[46.1 µM],-7,-8%,28µM*
Cc1ccc(C(=O)NC(=S)NNC(=O)c2ccccc2[N+](=O)[O-])cc1,1%,?,-6%[46.1 µM],1,45µM*,22µM*
CCCCSc1nnc([C@H](CC(C)C)NC(=O)OC(C)(C)C)o1,9%,3%,-13%[46.1 µM],4,9%,-7%
CN1C(=O)C(=O)/C(=C(/O)c2ccccc2)C1c1ccccc1 (configuration not stated),·,·,·,-6,11%,·
O=S1(=O)N=C(Nc2ccc(N3CCOCC3)cc2)c2ccccc21,11%,2%,-8%[46.1 µM],-2,7%,0%
N#Cc1c(Cl)nc2c(c1C#N)CCCC2,2%,-3%,-1%,3,-5%,·
O=C(CCc1nc(-c2ccc(Cl)cc2)no1)NCC1CCCO1 (configuration not stated),0%,8%,8%,3,17%,35µM*
OC(CN1CCNCC1)Cn1ccc2ccccc21 (configuration not stated),·,·,·,0,3%,·
CC(O)C#C[Si](C)(C)c1ccccc1 (configuration not stated),3%,-2%,·,-2,1%,3%
O=C(CCl)Nc1cc(-c2ccccc2)nn1-c1ccccc1,-1%,-12%,-25%[46.1 µM],1,-10%,1.3µM*
Cc1cccc(CN2C(=O)CCSc3ccc(Cl)cc32)c1,-5%,-4%,-19%[46.1 µM],3,-4%,14µM*
Cn1nc(C(F)(F)F)c(C(=O)Nc2ccc(C(F)(F)F)cc2)c1Cl,6%,4%,-3%[46.1 µM],2,?,4%
CCOc1nc(OCC)nc(N2CCC(C)CC2)n1,-10%,-1%,-28%[46.1 µM],3,18%,10µM*

# High-throughput results from PubChem.
